Calls of active or inactive are those of the source. The calls were made as follows: active = hit-call score of the fitted dose curve at least 0.9, where 1 is the maximum; inactive = score below 0.9.
molecular target: Transcription factor Sp1 (Homo sapiens) (UniProt P08047); experiment: ATG_Sp1_CIS: Attagene CIS-FACTORIAL HepG2 Assay for human Specificity Protein 1 (Sp1) (AID 2282961); settings: HepG2 Sp1 cis-reporter transcription, actives raise or lower the signal
Summary of the method: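 Endpoint reflects endogenous Sp1 transcriptional activity, not an exogenous fusion protein: HepG2 cells with transfected cis-regulated reporters, 24 h dosing, RT-PCR/capillary electrophoresis mRNA read-out, DMSO-normalised bidirectional fit.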

Sequence of Transcription factor Sp1 (Homo sapiens) (P08047 whole entry, looked up, the tested form may be a part): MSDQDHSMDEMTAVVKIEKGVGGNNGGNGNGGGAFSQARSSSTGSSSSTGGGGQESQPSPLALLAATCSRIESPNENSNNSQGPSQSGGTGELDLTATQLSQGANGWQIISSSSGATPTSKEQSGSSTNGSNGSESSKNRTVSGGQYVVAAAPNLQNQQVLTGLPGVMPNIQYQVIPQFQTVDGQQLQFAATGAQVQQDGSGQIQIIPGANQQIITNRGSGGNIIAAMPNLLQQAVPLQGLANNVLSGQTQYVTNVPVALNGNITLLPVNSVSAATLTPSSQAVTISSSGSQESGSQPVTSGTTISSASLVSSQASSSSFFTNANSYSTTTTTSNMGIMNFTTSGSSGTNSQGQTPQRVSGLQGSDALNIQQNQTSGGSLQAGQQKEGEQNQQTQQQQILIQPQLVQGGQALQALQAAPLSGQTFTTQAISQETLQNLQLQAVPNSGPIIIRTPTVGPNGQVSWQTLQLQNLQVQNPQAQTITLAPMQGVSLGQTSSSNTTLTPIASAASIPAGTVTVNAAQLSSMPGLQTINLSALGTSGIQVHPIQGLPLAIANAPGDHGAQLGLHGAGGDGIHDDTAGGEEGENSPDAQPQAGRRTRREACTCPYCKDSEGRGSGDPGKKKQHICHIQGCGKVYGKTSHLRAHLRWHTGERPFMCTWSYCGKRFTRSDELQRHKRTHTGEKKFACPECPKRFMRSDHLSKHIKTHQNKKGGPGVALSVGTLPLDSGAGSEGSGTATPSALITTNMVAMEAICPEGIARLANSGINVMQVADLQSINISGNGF

Compound | outcome | AC50
O=C(O)c1cc(C(=O)O)cc([N+](=O)[O-])c1 | inactive | 
O=C(Nc1ccc([N+](=O)[O-])cc1)Nc1ccc([N+](=O)[O-])cc1 (tested in a mixture with another compound) | inactive | 
O=C1c2ccccc2C(=O)c2c(O)ccc(O)c21 | inactive | 
OCC#CCO | inactive | 
Cc1ncc([N+](=O)[O-])n1CCO | inactive | 
CCC1(c2ccccc2)C(=O)NCNC1=O | inactive | 
OC[C@H]1O[C@@H](Oc2ccc(O)cc2)[C@H](O)[C@@H](O)[C@@H]1O | inactive | 
COS(=O)(=O)O | inactive | 
Cc1occc(=O)c1OC(=O)C(C)C | inactive | 
CC1=NN(c2ccc(S(=O)(=O)O)cc2)C(=O)C1 | inactive | 
CC(C)NCC(O)COc1ccc(CC(N)=O)cc1 (stereo not given) | inactive | 
CC(C)OCCO | inactive | 
CN(C)C(=O)Nc1ccc(Oc2ccc(Cl)cc2)cc1 | inactive | 
COc1cc(C(C)C)ccc1C | inactive | 
O=C(O)c1cccnc1C(=O)O | inactive | 
CCCC(=O)c1ccccc1 | inactive | 
CCCCCCCCC=CCCCCCCCC1=NCCN1CCO | inactive | 
C=C(C)[C@@H]1CC=C(C)C(=O)C1 | inactive | 
CC1(C)O[C@@H]2[C@@H](CO[C@@]3(COS(N)(=O)=O)OC(C)(C)O[C@@H]23)O1 | inactive | 
COc1cc(CCC(C)=O)ccc1O | inactive | 
CC=Cc1ccc(OC)c(OC)c1 | inactive | 
CC[N+](C)(CC)CC | inactive | 
C[Si](C)(C)O[Si](C)(C)C | inactive | 
C=Cc1ccncc1 |  | 27.1 µM (active)
CSc1c(Cl)c(Cl)c(Cl)c(Cl)c1Cl |  | 72.8 µM (active)
